# From PubChem BioAssay (Tox21)
# Inconclusive results are not listed. A call without a number means that no potency is given here. Where a structure was tested more than once in an assay, its records may differ in their call. Calls of active or inactive are those of the source. Unless noted, calls follow the shape of the dose curve; as a rule, active = well fitted curve in the direction sought with a large enough effect in the repeat runs; inconclusive = weak or mixed curves; inactive = no such curve, though single readings can be large; an effect the other way counts as inactive or inconclusive. Residues, ends and D or L forms follow the SMILES beside them.
# Legend:
# [1] = qHTS assay to identify small molecule antagonists of the vitamin D receptor (VDR) signaling pathway - cell viability counter screen (AID 743225); also: nearly all actives have a fitted effect of over 50% in size
# How it was run: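 Viability counter screen run in the same wells as the beta-lactamase reporter assay: HEK 293T VDR-UAS-bla cells, 16 h compound exposure at 37C with 3 nM (final) 1-alpha,25-dihydroxyvitamin D3. CellTiter-Glo luminescence, 30 min, room temperature.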
# [2] = qHTS assay to identify small molecule agonists of the NFkB signaling pathway (AID 1159509; active = well fitted curve in the direction sought with a large enough effect in the signal ratio in the repeat runs, not every such curve was filed as active; the % refers to the signal ratio; also: series mostly up to about 61 µM)
# How it was run: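 NFkB-bla ME-180 cells carry a beta-lactamase reporter under an NF-kB response element. They were plated overnight, then exposed to compounds for 5 h at 37 C. Read-out is LiveBLAzer FRET after 1.5 hr at room temperature (405 nm excitation; 460/530 nm emission).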
# [3] = qHTS assay to identify small molecule agonists of the NFkB signaling pathway - cell viability counter screen (AID 1159515; calls by dose curve; also: series mostly up to about 61 µM; nearly all actives have a fitted effect of over 55% in size)
# How it was run: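 5 hr compound treatment of NFkB-bla ME-180 cells (2,000/well, seeded overnight beforehand), followed by reporter substrate for 1.5 hr. CellTiter-Glo added afterward; luminescence after 30 min RT.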
# [4] = qHTS assay to identify small molecule agonists of the endoplasmic reticulum stress response signaling pathway (AID 1159516; active = well fitted activation curve with a large enough effect in the signal ratio in the repeat runs, not every such curve was filed as active; the % refers to the signal ratio)
# How it was run: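 Reporter HeLa cells (ESRE-beta-lactamase) underwent 5 hr compound incubation at 37 C and 5% CO2 in quantitative HTS format. Detection followed 2 hr of FRET substrate loading at room temperature.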
# [5] = qHTS assay to identify small molecule agonists of the endoplasmic reticulum stress response signaling pathway - cell viability counter screen (AID 1159517; calls by dose curve;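 also: HeLa cells carrying an ER stress response element beta-lactamase reporter; series mostly up to about 61 µM; nearly all actives have a fitted effect of over 50% in size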)
# How it was run: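 CellTiter-Glo was added to wells already read for beta-lactamase FRET, and luminescence was recorded 30 min later. Cells: ESRE-bla HeLa, 1,500 per well, compound exposure 5 hr at 37 C.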
# [6] = qHTS assay to identify small molecule antagonists of the retinoid-related orphan receptor gamma (ROR-gamma) signaling pathway - cell viability counter screen (AID 1159520); also: nearly all actives have a fitted effect of over 50% in size; also: potency is read from the fitted curve at half-maximal effect
# How it was run: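 Tet-on ROR gamma CHO cells (1,000/well) were plated 4 hr, given compounds in DMSO for 2 hr at 37 C, then induced with 1 uM final doxycycline for 16 hr. Viability was read as ATP by CellTiter-Glo luminescence after 30 min.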
# [7] = qHTS assay to identify small molecule agonists of the AP-1 signaling pathway - cell viability counter screen (AID 1159525; calls by dose curve; also: nearly all actives have a fitted effect of over 55% in size; also: potency is read from the fitted curve at half-maximal effect)
# How it was run: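 ME-180 AP-1-bla, 2500 cells/well, Opti-MEM + 0.5% dialyzed FBS; overnight 37 °C; cpd 15-pt titration, 5 h 37 °C; CellTiter-Glo 30 min RT; luminescence read; normalised to TOAB and DMSO controls.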
# [8] = qHTS assay to identify small molecule agonists of the AP-1 signaling pathway (AID 1159526; calls by dose curve; also: potency is read from the fitted curve at half-maximal effect)
# [9] = qHTS assay to identify small molecule agonists of the RXR signaling pathway - cell viability counter screen (AID 1159529); also: nearly all actives have a fitted effect of over 50% in size; also: potency is read from the fitted curve at half-maximal effect
# How it was run: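 Luminescence from CellTiter-Glo (30 min, RT) measured viability in the same wells as the beta-lactamase reporter readout. Cells: GeneBLAzer RXR-alpha HEK 293T, 2% charcoal-stripped FBS. Compound exposure 16 hr, 37 C.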
# [10] = qHTS assay to identify small molecule antagonists of the retinoid acid receptor (RAR) signaling pathway - cell viability counter screen (AID 1159551); also: nearly all actives have a fitted effect of over 35% in size
# How it was run: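 Seed C3RL4 cells; next day add compound, then retinol to 1 uM final; incubate 6 h at 37 C; add CellTiter-Glo; read luminescence after 30 min at RT.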
# [11] = qHTS assay to identify small molecule antagonists of the retinoic acid receptor (RAR) signaling pathway (AID 1159552; also: nearly all actives have a fitted effect of over 50% in size)
# How it was run: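 Luminescence from a RARE luciferase reporter in C3RL4 cells served as read-out. Cells received compounds together with 1 uM final retinol and incubated 6 hr at 37 C before detection reagent was added for 30 min at room temperature.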
# [12] = qHTS assay to identify small molecule antagonists of the estrogen related receptor (ERR) signaling pathway - cell viability counter screen (AID 1224818);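 also: series mostly up to about 46 µM; viability measured after 17.5 h of compound exposure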
# How it was run: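 In the same ERR cell assay, compound-treated wells (17.5 h, 37 C) were multiplexed with a fluorogenic viability reagent, CellTiter-Fluor, read after 30 min to flag cytotoxic substances.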
# [13] = qHTS assay to identify small molecule antagonists of the estrogen related receptor (ERR) signaling pathway (AID 1224819)
# How it was run: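 qHTS in ERR cells, 2,000/well, 1536 format. Cpd (DMSO) added after 6 h settle, 18 h 37 C. One-Glo luminescence, 30 min RT.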
# [14] = qHTS assay to identify small molecule agonists of the estrogen related receptor (ERR) signaling pathway (AID 1224820)
# How it was run: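 ERR reporter cell line (from NTP), 2,000 cells/well, incubated 6 h before compound addition, then 18 h at 37 C. Luminescence measured 30 min after One-Glo reagent at room temperature.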
# [15] = system: estrogen-related receptor alpha (ERRalpha) with PGC-1alpha coactivator, human; assay: qHTS assay to identify small molecule antagonists of the estrogen related receptor signaling pathway with the pleiotropic PPARgamma coactivator (PGC) (AID 1224821; calls by dose curve)
# How it was run: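 PGC/ERR reporter cell line, plated 6 h before compound addition, then exposed 18 h at 37 °C. Luciferase activity read by luminescence 30 min after One-Glo addition; decrease indicates antagonism.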
# [16] = qHTS assay to identify small molecule antagonists of the estrogen related receptor signaling pathway with the pleiotropic PPARgamma coactivator (PGC) cell viability counter screen (AID 1224822; also: series mostly up to about 46 µM)
# How it was run: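 Compounds in DMSO, with positive and negative controls, were applied to PGC/ERR cells (2,000/well) and left 17.5 h at 37 C before CellTiter-Fluor detection.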
# [17] = qHTS assay to identify small molecule agonists of the estrogen related receptor signaling pathway with the pleiotropic PPARgamma coactivator (PGC) (AID 1224823)
# How it was run: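 PGC/ERR reporter cells seeded 6 h, then exposed to compounds (23 nL in DMSO) for 18 h at 37 C. One-Glo luciferase luminescence read after 30 min at room temperature.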
# [18] = target: Retinoic acid receptor RXR-alpha (Homo sapiens) (UniProt P19793); assay: qHTS assay to identify small molecule agonists of the RXR signaling pathway (AID 1159527; calls by dose curve; also: nearly all actives have a fitted effect of over 35% in size; also: potency is read from the fitted curve at half-maximal effect)
# Retinoic acid receptor RXR-alpha (Homo sapiens), sequence (P19793 whole entry, looked up): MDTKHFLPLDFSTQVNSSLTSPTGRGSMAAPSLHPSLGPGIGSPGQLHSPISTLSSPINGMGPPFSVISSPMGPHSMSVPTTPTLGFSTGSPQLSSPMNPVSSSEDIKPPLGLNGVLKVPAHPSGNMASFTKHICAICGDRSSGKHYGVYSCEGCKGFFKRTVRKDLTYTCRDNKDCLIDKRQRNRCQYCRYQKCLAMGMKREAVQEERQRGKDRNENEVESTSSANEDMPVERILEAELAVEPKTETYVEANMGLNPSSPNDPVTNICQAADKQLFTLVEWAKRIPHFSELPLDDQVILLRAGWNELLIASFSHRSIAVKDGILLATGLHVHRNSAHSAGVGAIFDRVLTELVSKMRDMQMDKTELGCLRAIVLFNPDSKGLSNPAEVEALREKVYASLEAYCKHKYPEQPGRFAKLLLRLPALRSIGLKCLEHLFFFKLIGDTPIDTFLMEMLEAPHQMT
# How it was run: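 Agonist mode; 9-cis retinoic acid positive control. HEK 293T UAS-bla reporter cells, 2% charcoal-stripped FBS, 16 hr compound exposure at 37 C/5% CO2. LiveBLAzer B/G FRET substrate 2 hr RT; ex 405, em 460/530 nm.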
# [19] = qHTS assay to identify small molecule agonists of the retinoic acid receptor (RAR) signaling pathway (AID 1159553)
# How it was run: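 Activation of retinol signaling was monitored via a RARE luciferase reporter in C3RL4 cells. After 6 hr compound treatment at 37 C, detection reagent was added for 30 min at room temperature before luminescence reading.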
Compound,outcome [1],outcome [2],outcome [3],outcome [4],outcome [5],Potency [6],Potency [7],Potency [8],Potency [9],outcome [10],Potency [11],outcome [12],outcome [13],Potency [14],outcome [15],outcome [16],Potency [17],Potency [18],outcome [19]
O=C(C1CCCCC1)N1CC(=O)N2CCc3ccccc3C2C1 (stereo not given),inactive,inactive,inactive,inactive,inactive,inactive,inactive,inactive,inactive,inactive,inactive,inactive,inactive,inactive,inactive,inactive,inactive,–,–
O=C(O)c1cc(N=Nc2ccc(S(=O)(=O)Nc3ccccn3)cc2)ccc1O,inactive,inactive,inactive,inactive,inactive,inactive,inactive,inactive,inactive,inactive,inactive,–,–,–,–,–,–,inactive,–
N=C(N)c1ccc(OCCCCCOc2ccc(C(=N)N)cc2)cc1,inactive,inactive,inactive,inactive,inactive,inactive,inactive,inactive,inactive,inactive,inactive,–,–,–,–,–,–,inactive,–
O=C(O)CS,inactive,inactive,inactive,inactive,inactive,inactive,inactive,inactive,inactive,inactive,–,–,–,–,–,–,–,inactive,–
Nc1ccc(C(=O)O)cc1,inactive,inactive,inactive,inactive,inactive,inactive,inactive,inactive,inactive,inactive,inactive,–,–,–,–,–,–,inactive,–
CCCC(CCC)C(=O)O,inactive,inactive,inactive,inactive,inactive,inactive,inactive,inactive,inactive,inactive,–,inactive,–,–,–,inactive,–,–,–
CCCCOC(=O)CC(CC(=O)OCCCC)(OC(C)=O)C(=O)OCCCC,inactive,inactive,inactive,inactive,inactive,inactive,inactive,inactive,inactive,inactive,–,–,–,–,–,–,–,inactive,–
NC(N)=NC(=O)c1nc(Cl)c(N)nc1N,inactive,inactive,inactive,inactive,inactive,inactive,inactive,inactive,inactive,inactive,–,inactive,–,–,–,inactive,–,inactive,–
CC(O)CN(CCN(CC(C)O)CC(C)O)CC(C)O (stereo not given),inactive,inactive,inactive,inactive,inactive,inactive,inactive,inactive,inactive,inactive,inactive,–,–,–,–,–,–,inactive,–
Cn1c(=O)c2[nH]cnc2n(C)c1=O,inactive,inactive,inactive,inactive,inactive,inactive,inactive,inactive,inactive,inactive,–,inactive,–,–,–,inactive,–,13.8 µM (active) and inactive,–
O=C(O)CCCCC(=O)O,inactive,inactive,inactive,inactive,inactive,inactive,inactive,inactive,inactive,inactive,–,–,–,–,–,–,–,inactive,–
Cn1cc[nH]c1=S,inactive,inactive,inactive,inactive,inactive,inactive,inactive,54.9 µM (active) and inactive,inactive,inactive,inactive,–,–,–,–,–,–,–,inactive
O=S(=O)(O)NC1CCCCC1,inactive,inactive,inactive,inactive,inactive,inactive,inactive,inactive,inactive,inactive,inactive,–,–,–,–,–,–,inactive,–
c1ccc2[nH]ccc2c1,inactive,inactive,inactive,inactive,inactive,2.69 µM (active) and inactive,42.9 µM (active) and inactive,inactive,48.2 µM (active) and inactive,inactive,–,–,–,–,–,–,–,inactive,–
Cc1ccccc1C(OCCN(C)C)c1ccccc1 (stereo not given),inactive,inactive,inactive,inactive,inactive,inactive,inactive,–,inactive,inactive,inactive,inactive,inactive,inactive,–,inactive,inactive,–,–
O=c1cc[nH]c(=S)[nH]1,inactive,inactive,inactive,inactive,inactive,inactive,inactive,inactive,inactive,inactive,inactive,–,–,–,–,–,–,493 nM (active) and inactive,–
COC(=O)[C@H](Cc1ccccc1)NC(=O)[C@@H](N)CC(=O)O (H-Asp-Phe-OMe),inactive,inactive,inactive,inactive,inactive,inactive,inactive,inactive,inactive,inactive,inactive,–,–,–,–,–,–,inactive,–
CC(O)CO (stereo not given),inactive,inactive,inactive,inactive,inactive,inactive,inactive,inactive,inactive,inactive,inactive,–,–,–,–,–,–,inactive,–

Compound,outcome [1],outcome [2],outcome [3],outcome [4],outcome [5],Potency [6],Potency [7],Potency [8],Potency [9],outcome [10],Potency [11],outcome [12],outcome [13],Potency [14],outcome [15],outcome [16],Potency [17],Potency [18],outcome [19]
NNC(=O)c1ccncc1,inactive,inactive,inactive,inactive,inactive,inactive,inactive,inactive,inactive,inactive,–,–,–,–,–,–,–,inactive,–
O=C(O)c1[nH]n(-c2ccc(S(=O)(=O)O)cc2)c(=O)c1N=Nc1ccc(S(=O)(=O)O)cc1,inactive,inactive,inactive,inactive,inactive,inactive,inactive,inactive,inactive,inactive,–,–,–,–,–,–,–,inactive,–
COc1ccc2[nH]cc(CCNC(C)=O)c2c1,inactive,inactive,inactive,inactive,inactive,inactive,inactive,inactive,inactive,inactive,–,inactive,inactive,inactive,inactive,inactive,inactive,inactive,–
NC(=O)c1cnccn1,inactive,inactive,inactive,inactive,inactive,inactive,inactive,inactive,inactive,inactive,–,inactive,inactive,inactive,inactive,inactive,inactive,inactive,–
Nc1ccc(S(=O)(=O)Nc2nccs2)cc1,inactive,inactive,inactive,inactive,inactive,inactive,inactive,inactive,inactive,inactive,inactive,–,–,–,–,–,–,19.6 µM (active) and inactive,–
O=S(=O)(O)c1ccc2cc(O)ccc2c1,inactive,inactive,inactive,inactive,inactive,inactive,inactive,inactive,inactive,inactive,inactive,–,–,–,–,–,–,inactive,–
NC(=O)c1ccccc1O,inactive,inactive,inactive,inactive,inactive,inactive,inactive,inactive,inactive,inactive,inactive,–,–,–,–,–,–,inactive,–
Nc1ccn([C@H]2CC[C@@H](CO)O2)c(=O)n1,inactive,inactive,inactive,inactive,inactive,inactive,inactive,inactive,inactive,inactive,–,inactive,–,–,–,inactive,–,inactive,–
COc1c2occc2cc2ccc(=O)oc12,inactive,inactive,inactive,inactive,inactive,inactive,inactive,inactive,inactive,inactive,inactive,–,–,–,–,–,–,inactive,–
Nc1ccc(S(=O)(=O)c2ccc(N)cc2)cc1,inactive,inactive,inactive,inactive,inactive,inactive,inactive,inactive,inactive,inactive,inactive,–,–,–,–,–,–,inactive,–
C1N2CN3CN1CN(C2)C3,inactive,inactive,inactive,inactive,inactive,inactive,inactive,inactive,inactive,inactive,inactive,–,–,–,–,–,–,inactive,–
NC(=O)NC1NC(=O)NC1=O (stereo not given),inactive,inactive,inactive,inactive,inactive,inactive,inactive,inactive,inactive,inactive,–,–,–,–,–,–,–,inactive,–
NS(=O)(=O)c1cc(C(=O)O)c(NCc2ccco2)cc1Cl,inactive,inactive,inactive,inactive,inactive,inactive,inactive,inactive,inactive,inactive,–,–,–,–,–,–,–,–,–
OCCc1ccccc1,inactive,inactive,inactive,inactive,inactive,inactive,inactive,inactive,inactive,inactive,inactive,–,–,–,–,–,–,inactive,–
OC(Cn1cncn1)(Cn1cncn1)c1ccc(F)cc1F,inactive,inactive,inactive,inactive,inactive,inactive,inactive,inactive,inactive,inactive,–,–,–,–,–,–,–,–,–
O=C1CN(/N=C/c2ccc([N+](=O)[O-])o2)C(=O)N1,inactive,inactive,inactive,inactive,inactive,inactive,inactive,inactive,inactive,inactive,inactive,–,–,–,–,–,–,inactive,–
Nc1ccc(O)c(C(=O)O)c1,inactive,inactive,inactive,inactive,inactive,inactive,inactive,inactive,inactive,inactive,inactive,–,–,–,–,–,–,inactive,–
